The record followed here is article PMC12820563, “FoxP3 forms a head-to-head dimer in vivo and stabilizes its multimerization on adjacent microsatellites”.

In all, about 16,000 sequences were measured (“rpm ratio (pull-down/input)”: median about 0.94, highest 2% from about 1.7 on). The sample as a whole holds a higher share of the highest values than the screen did.

In this test the target is T1, MBP-FoxP1dN (Mus musculus, UniProt P58462 326-579).
T1 sequence: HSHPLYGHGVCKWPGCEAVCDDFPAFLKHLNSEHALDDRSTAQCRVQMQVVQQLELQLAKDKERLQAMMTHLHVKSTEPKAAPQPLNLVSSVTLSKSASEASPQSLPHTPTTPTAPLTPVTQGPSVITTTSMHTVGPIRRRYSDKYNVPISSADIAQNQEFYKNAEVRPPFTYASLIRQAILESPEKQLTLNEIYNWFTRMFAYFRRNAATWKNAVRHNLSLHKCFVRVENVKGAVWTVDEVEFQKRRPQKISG
The test is described as follows: PD-seq (MBP pull-down with sequencing); 20 mM Tris-HCl pH 7.5, 100 mM NaCl, 1.5 mM MgCl2, 0.4 uM protein, 0.1 uM dsDNA library, 30 min, room temperature, amylose pull-down; high values mean tight binding. As to conditions: protein: recombinant; tags: His6-MBP; chain copies: 2; dsDNA, one strand shown. The procedure, abridged:
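Binding is the reads-per-million enrichment of pull-down relative to input, pooled across replicates. For this, 0.4 µM His6-MBP-tagged mouse FoxP3 or FoxP1 fragment lacking the N-terminus, made in E. coli, was incubated with 0.1 µM Klenow-filled double-stranded degenerate DNA library for 30 min at room temperature in Tris pH 7.5 buffer with NaCl and MgCl2. Complexes bound to amylose resin were washed three times before proteinase K released the DNA for PCR barcoding and Illumina sequencing.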
For “GATGATTGTTCTCCCAGCTGATGAATTTTCTGGCTCGAGTAAACAAATTTTCCTAATCTTTCTGTTCAAGCGCCATCTAC”, the binding signal was 0.777 RPM ratio (pull-down/input).
As for “GATGATTGTTCTCCCAGCTGATGAATTATGTTGGTCGAGTAAACAAATTTTCCTAATCTTTCTGTTCAAGCGCCATCTAC”, the binding signal is 1.87 RPM ratio (pull-down/input).
As for “GATGATTGTTCTCCCAGCTGATGAATTGAACGTCTCGAGTAAACAAATTTTCCTAATCTTTCTGTTCAAGCGCCATCTAC”, the binding signal was 0.787 RPM ratio (pull-down/input).
“GATGATTGTTCTCCCAGCTGATGAATTTGTTTTTTCGAGTAAACAAATTTTCCTAATCTTTCTGTTCAAGCGCCATCTAC”: the binding signal is 2.09 RPM ratio (pull-down/input).
For the sequence “GATGATTGTTCTCCCAGCTGATGAATTCTCTGTATCGAGTAAACAAATTTTCCTAATCTTTCTGTTCAAGCGCCATCTAC”, the binding signal was 0.938 RPM ratio (pull-down/input).
Take “GATGATTGTTCTCCCAGCTGATGAATTATTGTGTTCGAGTAAACAAATTTTCCTAATCTTTCTGTTCAAGCGCCATCTAC”: the binding signal is 2.1 RPM ratio (pull-down/input).
For the sequence “GATGATTGTTCTCCCAGCTGATGAATTTGATCACTCGAGTAAACAAATTTTCCTAATCTTTCTGTTCAAGCGCCATCTAC”, the binding signal was 1.02 RPM ratio (pull-down/input).
For the sequence “GATGATTGTTCTCCCAGCTGATGAATTCGGTACATCGAGTAAACAAATTTTCCTAATCTTTCTGTTCAAGCGCCATCTAC”, the binding signal is 0.991 RPM ratio (pull-down/input).
Regarding “GATGATTGTTCTCCCAGCTGATGAATTGCGTGCCTCGAGTAAACAAATTTTCCTAATCTTTCTGTTCAAGCGCCATCTAC”, the binding signal is 1.09 RPM ratio (pull-down/input).
In the case of “GATGATTGTTCTCCCAGCTGATGAATTTAGCTCCTCGAGTAAACAAATTTTCCTAATCTTTCTGTTCAAGCGCCATCTAC”, the binding signal was 0.946 RPM ratio (pull-down/input).
With “GATGATTGTTCTCCCAGCTGATGAATTAAAGGTTTCGAGTAAACAAATTTTCCTAATCTTTCTGTTCAAGCGCCATCTAC”, the binding signal was 0.867 RPM ratio (pull-down/input).
Regarding “GATGATTGTTCTCCCAGCTGATGAATTTTTTACTTCGAGTAAACAAATTTTCCTAATCTTTCTGTTCAAGCGCCATCTAC”, the binding signal is 1.05 RPM ratio (pull-down/input).
Take “GATGATTGTTCTCCCAGCTGATGAATTCTTGTGTTCGAGTAAACAAATTTTCCTAATCTTTCTGTTCAAGCGCCATCTAC”: the binding signal was 1.6 RPM ratio (pull-down/input).
For the sequence “GATGATTGTTCTCCCAGCTGATGAATTCTGTTTATCGAGTAAACAAATTTTCCTAATCTTTCTGTTCAAGCGCCATCTAC”, the binding signal was 2.76 RPM ratio (pull-down/input).
In the case of “GATGATTGTTCTCCCAGCTGATGAATTATAATCTTCGAGTAAACAAATTTTCCTAATCTTTCTGTTCAAGCGCCATCTAC”, the binding signal was 0.909 RPM ratio (pull-down/input).
Turning to “GATGATTGTTCTCCCAGCTGATGAATTTTTGTTCTCGAGTAAACAAATTTTCCTAATCTTTCTGTTCAAGCGCCATCTAC”, the binding signal was 0.963 RPM ratio (pull-down/input).
As for “GATGATTGTTCTCCCAGCTGATGAATTGAGTGGCTCGAGTAAACAAATTTTCCTAATCTTTCTGTTCAAGCGCCATCTAC”, the binding signal was 0.823 RPM ratio (pull-down/input).
To “GATGATTGTTCTCCCAGCTGATGAATTGGCCAACTCGAGTAAACAAATTTTCCTAATCTTTCTGTTCAAGCGCCATCTAC” belongs 0.833 RPM ratio (pull-down/input); to “GATGATTGTTCTCCCAGCTGATGAATTAGTAGTGTCGAGTAAACAAATTTTCCTAATCTTTCTGTTCAAGCGCCATCTAC”, 1 RPM ratio (pull-down/input).
With “GATGATTGTTCTCCCAGCTGATGAATTAATTCCTTCGAGTAAACAAATTTTCCTAATCTTTCTGTTCAAGCGCCATCTAC”, the binding signal was 0.955 RPM ratio (pull-down/input).
As to “GATGATTGTTCTCCCAGCTGATGAATTCGCCCGTTCGAGTAAACAAATTTTCCTAATCTTTCTGTTCAAGCGCCATCTAC”, the binding signal is 0.826 RPM ratio (pull-down/input).
As to “GATGATTGTTCTCCCAGCTGATGAATTACTAATGTCGAGTAAACAAATTTTCCTAATCTTTCTGTTCAAGCGCCATCTAC”, the binding signal is 1.28 RPM ratio (pull-down/input).
With “GATGATTGTTCTCCCAGCTGATGAATTATTTACATCGAGTAAACAAATTTTCCTAATCTTTCTGTTCAAGCGCCATCTAC”, the binding signal was 2.34 RPM ratio (pull-down/input).
“GATGATTGTTCTCCCAGCTGATGAATTCTAATTGTCGAGTAAACAAATTTTCCTAATCTTTCTGTTCAAGCGCCATCTAC”: the binding signal is 1.29 RPM ratio (pull-down/input).
Consider “GATGATTGTTCTCCCAGCTGATGAATTACAAACATCGAGTAAACAAATTTTCCTAATCTTTCTGTTCAAGCGCCATCTAC”, for which the binding signal is 2.67 RPM ratio (pull-down/input).
To “GATGATTGTTCTCCCAGCTGATGAATTGCTCGACTCGAGTAAACAAATTTTCCTAATCTTTCTGTTCAAGCGCCATCTAC” belongs 0.946 RPM ratio (pull-down/input); to “GATGATTGTTCTCCCAGCTGATGAATTTGATGACTCGAGTAAACAAATTTTCCTAATCTTTCTGTTCAAGCGCCATCTAC”, 0.974 RPM ratio (pull-down/input).
For “GATGATTGTTCTCCCAGCTGATGAATTCGTGTGTTCGAGTAAACAAATTTTCCTAATCTTTCTGTTCAAGCGCCATCTAC” the value was 1.22 RPM ratio (pull-down/input); for “GATGATTGTTCTCCCAGCTGATGAATTGATGCAATCGAGTAAACAAATTTTCCTAATCTTTCTGTTCAAGCGCCATCTAC”, 1.96 RPM ratio (pull-down/input).
On to “GATGATTGTTCTCCCAGCTGATGAATTATCTTTATCGAGTAAACAAATTTTCCTAATCTTTCTGTTCAAGCGCCATCTAC”, for which the binding signal was 1.09 RPM ratio (pull-down/input).
On to “GATGATTGTTCTCCCAGCTGATGAATTTCCGAGATCGAGTAAACAAATTTTCCTAATCTTTCTGTTCAAGCGCCATCTAC”, for which the binding signal was 0.797 RPM ratio (pull-down/input).
“GATGATTGTTCTCCCAGCTGATGAATTCTAAAAATCGAGTAAACAAATTTTCCTAATCTTTCTGTTCAAGCGCCATCTAC”: the binding signal is 0.995 RPM ratio (pull-down/input).
